# Sampled rows, rich in hits. Any-hit rate of the full collection: about 6.6%.
# TSG101-PTAP inh – blocks PTAP/TSG101 interaction to inhibit HIV-1 budding | Q99816 | Fluorescence polarization, FITC-PTAP peptide / Tsg101 binding | Potency, µM (series often up to 115 µM), for inactives: at the top dose activity change, negative = inhibition, usual class: inhibitors | 340,000 tested, under 10 active | AID 493005; active = well fitted inhibition curve with a large enough effect in the main read-out, with a control signal flat, not every such curve was filed as active; inconclusive = small, poorly fitted or top-dose-only effect, or effect the other way, or a change in a side signal; inactive = no such curve, though single readings can be large or run the other way; also: % of control where 0% means no effect
# Target sequence (Q99816 whole entry, looked up): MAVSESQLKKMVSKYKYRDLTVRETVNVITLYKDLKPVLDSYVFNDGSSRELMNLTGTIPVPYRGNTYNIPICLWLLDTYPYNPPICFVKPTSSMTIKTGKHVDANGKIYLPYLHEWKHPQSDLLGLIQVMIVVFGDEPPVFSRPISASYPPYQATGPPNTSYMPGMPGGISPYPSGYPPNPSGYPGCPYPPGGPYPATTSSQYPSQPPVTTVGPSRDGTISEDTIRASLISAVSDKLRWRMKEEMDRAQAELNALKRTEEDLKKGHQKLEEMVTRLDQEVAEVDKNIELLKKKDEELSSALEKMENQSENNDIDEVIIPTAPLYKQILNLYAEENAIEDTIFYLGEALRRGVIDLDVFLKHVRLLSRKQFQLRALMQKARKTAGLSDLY
#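 Fluorescence anisotropy tracks displacement of a FITC-tagged PTAP peptide (50 nM) from the Tsg101 binding domain (10 uM), following a 20 min room-temperature incubation at pH 7.5.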
# KB-3-1 cytotox – kills parental KB-3-1 adenocarcinoma cells; KB-3-1 viability, CellTiter-Glo ATP luminescence, 72 h; Potency, µM (highest dose often 46.1 µM), most hits filed as cytotoxic; 1.4% of 400,000 active; also: % is scaled to controls: 0 for no effect and ±100 for the full control effect; nearly all actives have a fitted effect of over 60% in size
#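 KB-3-1 cells, DMEM (no phenol red) + 10% FBS; compound by pin transfer, 72 h, 37 °C. Readout: CellTiter-Glo luminescence after 10 min. Data normalized, curve-fitted.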
# KB-V1 MDR tox – KB-V1 MDR subline cytotoxicity. KB-V1 MDR cells viability, CellTiter-Glo, 72 h. Potency, µM (highest dose often 46.1 µM), hits mostly cytotoxic. 3.4% of 400,000 active; also: % is scaled to controls: 0 for no effect and ±100 for the full control effect; nearly all actives have a fitted effect of over 60% in size
#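 Cells of the MDR subline KB-V1 are plated, dosed with compound at multiple concentrations, and incubated 72 h at 37 degrees C; CellTiter-Glo is then added and luminescence read after 10 min.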
# MCF10A rerep – DNA re-replication induction in MCF 10a cells; MCF 10A DNA re-replication, Hoechst nuclear intensity, 48 h; Potency, µM (doses to about 46.1 µM), for the others: top-dose activity, positive = re-replication, hits mostly activators; 2.9% of 350,000 active; AID 624296; also: % of control where 0% means no effect; nearly all actives have a fitted effect of over 50% in size
# SW480 rereplic – induces DNA re-replication in SW480 colon adenocarcinoma cells. SW480 DNA re-replication, Hoechst DNA content imaging, 48 h. 1.8% of 340,000 active. AID 624297. Potency, µM (doses to about 46.1 µM), inactives show at the highest dose re-replication activation, usual class: activators; also: % of control where 0% means no effect; nearly all actives have a fitted effect of over 55% in size
#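 Cells (250 per well) received 23 nL compound or DMSO by pin tool and were kept 48 hr at 37 C, 5% CO2. Nuclei were then stained with Hoechst for 40 min and scanned for DNA content.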
# RGS4 inhibitor – blocks human RGS4-accelerated GTP hydrolysis | 0.039% of 390,000 active | AID 504845 | Transcreener GDP fluorescence polarization, RGS4-accelerated GTP hydrolysis | P49798 | Potency, µM (highest dose often 114 µM), inactives show at the top dose activity change, negative = inhibition, hits mostly inhibitors; also: % is scaled to controls: 0 for no effect and ±100 for the full control effect; nearly all actives have a fitted effect of over 75% in size
# Target sequence (P49798 whole entry, looked up): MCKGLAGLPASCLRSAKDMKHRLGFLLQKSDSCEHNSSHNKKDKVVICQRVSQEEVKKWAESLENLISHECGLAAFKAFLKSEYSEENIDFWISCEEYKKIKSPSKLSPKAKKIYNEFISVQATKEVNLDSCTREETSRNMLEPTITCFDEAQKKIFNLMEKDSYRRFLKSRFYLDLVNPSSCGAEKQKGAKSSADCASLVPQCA
#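 MLSMR compounds (23 nl, pin-transferred) preincubated 10 min at room temperature with a 500nM (2x) first reagent, then RGS4 at 900nM (2x) plus Transcreener GDP mix added; fluorescence polarization (620/688 nm) read before and after 90 min at 30 °C.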
# * marks the source's active call; other numbers are inactive results; i = inactive; ? = inconclusive; nt = no result given; ! = not active in a repeat; [ ] = another dose, or the depositor's remark. Unless noted, calls follow the shape of the dose curve; as a rule, active = well fitted curve in the direction sought with a large enough effect; inconclusive = small, poorly fitted or top-dose-only effect, or another doubt; inactive = no such curve, though single readings can be large; an effect the other way counts as inactive or inconclusive. Potency is read from the fitted curve at half-maximal effect.
SMILES,TSG101-PTAP inh,KB-3-1 cytotox,KB-V1 MDR tox,MCF10A rerep,SW480 rereplic,RGS4 inhibitor
CCNc1nc(OC)nc(Oc2ccc(=O)[nH]n2)n1,nt,?,i,nt,nt,3%
CNc1nc2ccccc2n1/N=C/c1cccc(OC)c1OC,-9%,i,8.2µM*,17%,-13%,5%
CCCCNc1c(-c2ccc(-c3ccc(C(C)=O)cc3)c(OC)c2)nc2cc(C)ccn12,-2%,?,?,?,?,9%
CCc1noc(C)c1C(=O)N1CCN(S(=O)(=O)c2c(C)c(C)cc(C)c2C)CC1,0%,i,10µM*,6%,5%,-27%
CC(C)NC(=O)c1ccc(CN2CCc3ccccc3C2)cc1,-3%,i,?,6%,-1%,9%
CN(C)c1nc(NS(=O)(=O)c2ccc(Cl)cc2)nc(N(C)C)n1,-7%,i,13µM*,9%,2%,10%
CN(C)CC1CCC/C(=C\c2ccc(OC(=O)/C=C/c3ccccc3)cc2)C1=O (configuration not stated),0%,?,?,4%,?,-52%
CN(C)CC1CCC/C(=C\c2ccc(OC(=O)c3ccc(Cl)cc3)cc2)C1=O (configuration not stated),0%,?,21µM*,?,?,?
O=C(Cc1cccc2ccccc12)Nc1ccc(OC(F)F)c(Cl)c1,-7%,?,21µM*,9%,0%,-12%
O=C(CN1CCOCC1)Nc1ncc(Cc2cccc(Cl)c2)s1,-6%,i,i,?,8.2µM*,-7%
CCC/C=C1/CCCOC(C(=O)NCC2CC2)(C(F)(F)F)C1 (configuration not stated),nt,nt,nt,nt,nt,6%
Cc1cc(/C=N/n2cnnc2)c(C)n1-c1ccc(Cl)cc1,-6%,i,i,17%,2%,-16%
O=C(C[N+]1(CCc2ccccc2)CCOCC1)c1ccccc1,nt,i,i,nt,nt,nt
O=C1CC(C(=O)N(c2cccc(F)c2)C(C(=O)NC2CCCC2)c2ccccn2)CS1 (configuration not stated),-4%,i,i,-2%,0%,-24%
Cn1c(=O)c2c(ncn2CCCc2ccccc2)n(C)c1=O,-3%,?,15µM*,0%,-9%,-26%
O=C(/C=C/c1ccc2c(c1)OCCO2)N1CCN(c2ccc(F)cc2)CC1,5%,i,i,-2%,-17%,18%
C=CCc1cccc(/C=N/NC(=O)C(C)Nc2cccc(C)c2)c1O (configuration not stated),-3%,?,i,7%,3.3µM*,2%
COc1ccc(C(=O)CSc2nnc(-c3cc4ccccc4cc3O)n2Cc2ccco2)cc1,-4%,?,7.3µM*!,16%,13%,-28%
C(=NN=Cc1c[nH]c2ccccc12)c1c[nH]c2ccccc12,nt,i,i,nt,nt,nt
COc1ccccc1Nc1nc(-c2c(C)[nH]c3ccccc23)cs1,-1%,i,i,5.8µM*,10µM*,-28%
COc1ccc(-c2nc(C)c(CCNC(=O)C(=O)Nc3cc(C)cc(C)c3)s2)cc1OC,nt,?,?,nt,nt,-11%
CC(C)NC(=O)Cn1c(SCC(=O)N2c3ccccc3CC2C)nc2ccccc21 (configuration not stated),-3%,i,i,-10%,-6%,15%
CCOc1c(Br)cc(CNc2ccc3c(c2)OCCO3)cc1OC,-6%,2.1µM*,4.1µM*,1.3µM*,5.8µM*,1%
Cc1[nH]nc2nc(SCC(=O)NC3CCCCC3)n(-c3ccc(Br)cc3)c(=N)c12,-8%,?,i,12µM*,?,11%
COc1ccccc1-c1noc(-c2ccc(NC(C)C)c([N+](=O)[O-])c2)n1,nt,i,i,nt,nt,-22%
SMILES,TSG101-PTAP inh,KB-3-1 cytotox,KB-V1 MDR tox,MCF10A rerep,SW480 rereplic,RGS4 inhibitor
COc1ccccc1OCCSc1nc2ccccc2c(=O)[nH]1,-4%,i,i,21µM*,0%,12%
Cc1ccc(NC(=O)Cc2ccccc2Cl)cc1S(=O)(=O)N(C)C,-4%,?,23µM*,?,15%,-8%
COC(=O)c1nn(-c2ccc(OC)cc2)c(=O)cc1NN,2%,i,?,10%,0%,-16%
O=C(CSc1nc2ccccc2c(=O)n1CCCN1CCOCC1)NC12CC3CC(CC(C3)C1)C2,-1%,i,9.2µM*,?,-23%,9%
CCCCC[C@@H](C)N1C[C@@H](COCc2ccccc2)Oc2cc(N3CC[C@@H](N(C)C)C3)ccc2S1(=O)=O,nt,?,21µM*,nt,nt,nt
CCOC(=O)c1c(-c2ccc(OC)cc2)csc1NC(=O)CSc1ncnc2sccc12,3%,i,i,16µM*,-113%,13%
COCCn1c(=S)[nH]c2cc(C(=O)N3CCN(Cc4ccccc4)CC3)ccc2c1=O,nt,nt,nt,nt,nt,17%
Cc1cc2nc(N=C(N)N)nc(C)c2cc1C,6%,i,i,?,18µM*,-6%
CNC(=O)c1sc(-c2ccccn2)nc1C,1%,i,i,-6%,-21%,-22%
COc1cc(/C=N/Nc2ncc(C(F)(F)F)cc2Cl)cc(OC)c1OC,-1%,i,?,?,7.3µM*,0%
COC(=O)C1N2C(=O)N(C)[C@H](C(=O)OC)[C@H]2SC1(C)C (some centres not stated),nt,i,i,nt,nt,nt
CCOC(=O)c1c(NC(C)=O)sc2c(OCC(O)CNC(C)(C)C)c(Br)ccc12 (configuration not stated),-6%,i,?,?,?,20%
CCOc1ccc(C2=Nn3c(nnc3-c3ccc(OC)cc3)SC2)cc1,-6%,2.9µM*,3.3µM*,?,5.8µM*,?
CCOC(=O)c1ccccc1NC(=O)NCc1c(-n2cccc2)sc2c1CCCC2,nt,i,i,nt,nt,-6%
